Source: PubChem (Sanford-Burnham Center for Chemical Genomics)
Hits are enriched below; roughly 2.6% of the tested compounds scored in any of these assays.
PHOSPHO1 inh: inhibitors of human PHOSPHO1 phosphatase; AID 1565; actives 1.1% (n = 290,000); inhibition, % at 13.3 µM; recombinant PHOSPHO1, absorbance phosphatase assay; Q8TCT1; in the data active = inhibition above about 60%
Target sequence (Q8TCT1 whole entry, looked up): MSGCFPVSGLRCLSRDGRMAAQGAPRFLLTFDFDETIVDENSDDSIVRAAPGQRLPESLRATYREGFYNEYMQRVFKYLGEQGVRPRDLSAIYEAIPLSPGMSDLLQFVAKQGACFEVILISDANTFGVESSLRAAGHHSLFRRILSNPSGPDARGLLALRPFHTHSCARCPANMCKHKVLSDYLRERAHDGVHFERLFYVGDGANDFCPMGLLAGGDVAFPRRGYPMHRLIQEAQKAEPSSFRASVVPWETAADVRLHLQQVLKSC
eIF4H FP inh: inhibitors of RNA binding by human eIF4H; Q15056; eIF4H fluorescence polarization binding assay; inhibition, % at 35 µM; actives 0.94% (n = 290,000); AID 2012;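 note: calls also rest on retests at 20 µM and on dose response follow-up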
APOBEC3A inh: inhibitors of human APOBEC3A DNA deaminase. actives 0.41% (n = 330,000). inhibition, % at 20 µM. recombinant A3A, FAM/TAMRA ssDNA deamination fluorescence. AID 493011. P31941;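 active = at least 40% inhibition at 20 µM here, with at most 30% in a related deaminase screen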;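 note: plate controls were A3A with DMSO for no effect and wells lacking A3A enzyme for full effect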
PABP FP inh: PABP-poly(A) binding inhibition; PABP-poly(A) RNA binding, fluorescence polarization; AID 2014; calls only at 35 µM; actives 1% (n = 290,000);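 note: calls also rest on retests at 20 µM and on dose response follow-up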
APOBEC3G inh: inhibitors of human APOBEC3G DNA deaminase; recombinant A3G, ssDNA deamination FAM/TAMRA fluorescence; actives 0.28% (n = 330,000); inhibition, % at 20 µM; Q9HC16;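 active = inhibition of at least 40% at 20 µM, with no more than 30% in the related APOBEC3A deaminase screen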;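 note: plate controls were DMSO wells with A3G for no effect and wells lacking A3G enzyme for full effect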
PABP1 MLLE inh: blocks PAM2 peptide binding to the PABP1 MLLE domain; P11940; GST-MLLE / FITC-PAM2 fluorescence polarization; inhibition, % at 20 µM; actives 0.36% (n = 360,000); in the data active = inhibition above about 35%, passing the limit was not always enough;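 note: plate controls were DMSO wells with GST-MLLE for no effect and wells lacking GST-MLLE protein for full effect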
Starred values were filed as active, the others as inactive. Unless noted, the rule behind the calls is not given here.

For O=C(CSc1nnnn1-c1cccnc1)Nc1ccc(F)cc1F the results were PHOSPHO1 inh 14, eIF4H FP inh -25, APOBEC3A inh -4, PABP FP inh inactive, APOBEC3G inh -9 and PABP1 MLLE inh -1.
Screening N#Cc1ccc(Cn2c(=O)c(C#N)c3n(c2=O)CCC3)cc1 returned PHOSPHO1 inh 3, eIF4H FP inh 7, APOBEC3A inh -2, PABP FP inh inactive, APOBEC3G inh 0 and PABP1 MLLE inh -4.
CCN(CC)c1ccc(NC(=O)COC(=O)c2cccs2)cc1 was read as PHOSPHO1 inh 100*, eIF4H FP inh 2, APOBEC3A inh -3, PABP FP inh inactive, APOBEC3G inh -6 and PABP1 MLLE inh 2.
Screening CC1=NN(CCC#N)C(=O)/C1=C/c1ccc(N(C)C)cc1 returned PHOSPHO1 inh 29, eIF4H FP inh 77*, APOBEC3A inh -1, PABP FP inh inactive, APOBEC3G inh -15 and PABP1 MLLE inh -84.
For COc1cccc(CC(O)CC2c3c(cc4c(c3OC)OCO4)CCN2C)c1 (stereo unspecified) the results were PABP1 MLLE inh -2.
`Cc1ccc(NC(=S)Nc2ccccn2)cc1C` gave PHOSPHO1 inh -35, eIF4H FP inh 1, APOBEC3A inh 0, PABP FP inh inactive, APOBEC3G inh -3 and PABP1 MLLE inh 40*.
For O=C(Nc1ccn(Cc2ccccc2)n1)c1ccc2c(c1)OCO2 the results were PHOSPHO1 inh 61*, eIF4H FP inh -8, APOBEC3A inh 3, PABP FP inh inactive, APOBEC3G inh -1 and PABP1 MLLE inh -2.
Screening O=C(NCCN1CCCC1)c1ccc(Cn2c(=S)[nH]c3cc4c(cc3c2=O)OCO4)cc1 returned PHOSPHO1 inh 71*, eIF4H FP inh -12, APOBEC3A inh 5, PABP FP inh inactive, APOBEC3G inh 12 and PABP1 MLLE inh -64.
COc1ccc(C2NC3=C(CCC3)C3(C#N)C4(N=C(N)C23C#N)OCCO4)cc1 (stereo unspecified) was read as PHOSPHO1 inh 13, eIF4H FP inh 72*, APOBEC3A inh 5, PABP FP inh active, APOBEC3G inh 1 and PABP1 MLLE inh -19.
`Cc1nc(NC(=O)/C=C/c2ccccc2)sc1C(=O)Nc1ccc(Cl)cc1` gave PHOSPHO1 inh 65*, eIF4H FP inh -11, APOBEC3A inh -3, PABP FP inh inactive, APOBEC3G inh -5 and PABP1 MLLE inh -17.
Screening CCOC(=O)C1=NOC(COc2ccccc2C=O)C1 (stereo unspecified) returned PHOSPHO1 inh 44, eIF4H FP inh 6.7*, APOBEC3A inh 2, PABP FP inh active, APOBEC3G inh -3 and PABP1 MLLE inh 17.
For CN(C)CCN(C)C1CN(C2CCCC2)S(=O)(=O)C1 (stereo unspecified) the results were PABP1 MLLE inh 9.
`Cc1ccc(C(=O)/C=C/C(=O)O)cc1` gave PHOSPHO1 inh 4, eIF4H FP inh -1, APOBEC3A inh -1, PABP FP inh inactive, APOBEC3G inh 3 and PABP1 MLLE inh 44*.
O=C(N/C=C/c1ccccc1)c1ccccc1 was read as APOBEC3A inh 4, APOBEC3G inh 1 and PABP1 MLLE inh -6.
For COC(=O)c1cc2oc(C)cc2n1CC(=O)N(C)c1ccccc1 the results were PHOSPHO1 inh -3, eIF4H FP inh -2, APOBEC3A inh -2, PABP FP inh inactive, APOBEC3G inh -6 and PABP1 MLLE inh 3.
CCC(=O)N1CCc2cc(S(=O)(=O)NCCc3ccc(S(N)(=O)=O)cc3)ccc21 was read as PHOSPHO1 inh 22, eIF4H FP inh -8, APOBEC3A inh -5, PABP FP inh inactive, APOBEC3G inh -10 and PABP1 MLLE inh -3.
For COc1cccc(OC)c1/C(O)=C(\C#N)c1nc2ccccc2[nH]1 the results were PHOSPHO1 inh 60*, eIF4H FP inh 2, APOBEC3A inh -3, PABP FP inh inactive, APOBEC3G inh 11 and PABP1 MLLE inh 0.
Screening COCCNC(=O)C1(C)CCN(C(=O)c2cccc(C)c2C)C1 (stereo unspecified) returned PABP1 MLLE inh -4.
CCN1CCc2c(C#N)c(N3CCOCC3)nc(NCc3ccccc3)c2C1 was read as PHOSPHO1 inh 14, eIF4H FP inh 28, PABP FP inh inactive and PABP1 MLLE inh 3.
`COc1cc(CCC(=O)OCC(=O)Nc2c(C)cccc2C(C)C)cc(OC)c1OC` gave PHOSPHO1 inh 13, eIF4H FP inh 0, APOBEC3A inh 4, PABP FP inh inactive, APOBEC3G inh 4 and PABP1 MLLE inh 1.
Cc1ccc(C(=O)COC(=O)CCC(=O)Nc2ccccc2Cl)cc1[N+](=O)[O-] was read as PHOSPHO1 inh -4, eIF4H FP inh 4.8*, APOBEC3A inh -2, PABP FP inh active, APOBEC3G inh -6 and PABP1 MLLE inh -1.
`COC(=O)/C(C(C)=O)=C(\C=C\N(C)C)N(C)C` gave PHOSPHO1 inh 2, eIF4H FP inh 2, APOBEC3A inh -2, PABP FP inh inactive, APOBEC3G inh -6 and PABP1 MLLE inh 4.
For O=C(Nc1cc(F)ccc1F)C1CCCN1S(=O)(=O)c1cccc2nsnc12 (stereo unspecified) the results were PHOSPHO1 inh 48, eIF4H FP inh -3, APOBEC3A inh 0, PABP FP inh inactive, APOBEC3G inh -4 and PABP1 MLLE inh -4.
Cc1cc(C)c2c(c1)NC(C(=O)O)C1CC=CC21 (stereo unspecified) was read as PHOSPHO1 inh 45, eIF4H FP inh 93*, APOBEC3A inh 80, PABP FP inh active, APOBEC3G inh 70 and PABP1 MLLE inh 6.
COc1ccccc1/C=C/C(=O)Nc1cccc(C(C)=O)c1 was read as PHOSPHO1 inh 69*, eIF4H FP inh -2, APOBEC3A inh -1, PABP FP inh inactive, APOBEC3G inh -8 and PABP1 MLLE inh 2.
For COC(=O)c1cnc(NC(=O)C2(C)CCCN(C(C)=O)C2)s1 (stereo unspecified) the results were PABP1 MLLE inh -6.
O=C(CN1C(=O)S/C(=C\c2ccc(F)cc2)C1=O)Nc1cccc(S(=O)(=O)NCc2ccco2)c1 was read as PHOSPHO1 inh 17, eIF4H FP inh 2, APOBEC3A inh -1, PABP FP inh inactive, APOBEC3G inh -1 and PABP1 MLLE inh -2.
Screening O=C(c1ccco1)[C@@H]1[C@@H]2C(=O)N(c3ccc(Br)cc3)C(=O)[C@@H]2C2c3ccccc3C=CN21 (stereo partly specified) returned PHOSPHO1 inh 68*, eIF4H FP inh 55, PABP FP inh inactive and PABP1 MLLE inh 21.
